Shiga inhibitor: inhibitors of Shiga toxin in Vero cells; Vero cells, Shiga toxin protein synthesis inhibition reporter; inhibition, % at 38.7 µM; actives 9.2% (n = 290,000); AID 2315; in the data active = inhibition mostly above about 28%, no sharp cut-off; inactive = mostly below about 43%; also: 0% is about no effect
Pf growth 96h: P. falciparum growth inhibition at 96 hours. P. falciparum luciferase reporter growth, 96 h. Potency, µM (series often up to 28.7 µM), inactives show at the top dose activity change, negative = inhibition, actives largely listed as inhibitors. actives 6.9% (n = 320,000). AID 504834; also: potency is read from the fitted curve at half-maximal effect; % is scaled to controls: 0 for no effect and ±100 for the full control effect
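P. falciparum expressing integrated firefly luciferase, in erythrocytes at 2% hematocrit, 0.05% parasitemia, incubated with compounds 96 h at 37 C, 5% CO2. Growth inhibition read as loss of luminescence; two-generation exposure targets delayed-death apicoplast inhibitors.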
Marburg entry inh: blocks Marburg virus binding to or entry into cells. Marburg virus pseudotyped entry inhibition, cell reporter. Potency, µM (titrated, usually from 37.8 µM), inactives show top-dose activity change, negative = inhibition, usual class: inhibitors. actives 1.8% (n = 300,000). AID 540276; calls by dose curve; tested in HEK293 cells; also: potency is read from the fitted curve at half-maximal effect; % is scaled to controls: 0 for no effect and ±100 for the full control effect
Pf growth 48h: P. falciparum growth inhibition at 48 hours (one generation); P. falciparum luciferase growth in erythrocytes, 48 h; Potency, µM (titrated, usually from 28.7 µM), for the others: at the highest dose activity change, negative = inhibition, usual class: inhibitors; actives 5.9% (n = 310,000); also: potency is read from the fitted curve at half-maximal effect; % is scaled to controls: 0 for no effect and ±100 for the full control effect
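Here the parasites carry a stable luciferase gene and grow inside erythrocytes in Albumax-based RPMI medium with compound for one erythrocytic cycle. Activity is scored as loss of luminescent signal.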
LASV entry inh: blocks Lassa virus binding to or entry into cells; Potency, µM (highest dose often 37.9 µM), for the others: top-dose activity change, negative = inhibition, most hits filed as inhibitors; actives 1.2% (n = 300,000); Lassa virus pseudotype entry inhibition, cell reporter; calls by dose curve; tested in HEK293 cells; also: potency is read from the fitted curve at half-maximal effect; % is scaled to controls: 0 for no effect and ±100 for the full control effect; nearly all actives have a fitted effect of over 50% in size
Cycloheximide cs: counter-screen hit for Shiga toxin inhibitors, cycloheximide; cell reporter, cycloheximide protein synthesis inhibition counterscreen; max response, %; actives 12% (n = 300,000); AID 2314; in the data active = max response mostly above about 13%, no sharp cut-off; inactive = mostly below about 14%; also: read at 38.3 µM for the half of the compounds with a filed dose; 0% is about no effect
Starred values were filed as active, the others as inactive; ? = inconclusive; nt = no result given; + = active, no number; [ ] = remark or other dose. Compounds with a hit are over-represented: about 19% of the library has one in this group of screens. Unless noted, calls follow the shape of the dose curve; as a rule, active = well fitted inhibition curve with a large enough effect; inconclusive = small, poorly fitted or top-dose-only effect, or another doubt; inactive = no such curve, though single readings can be large or run the other way.

SMILES | Shiga inhibitor | Pf growth 96h | Marburg entry inh | Pf growth 48h | LASV entry inh | Cycloheximide cs
O=[N+]([O-])c1cccc(-c2nnc(SCc3cccnc3)o2)c1 | 35 | 9% | 10% | 22% | 21% | 13*
Cc1ccccc1NC(=O)NCCCN1CCN(C)CC1 | 3 | ? | nt | 8% | nt | 7
Fc1ccc(Cn2nnnc2CN2CCC(n3nnc4cc(C(F)(F)F)ccc43)CC2)cc1 | -8 | ? | nt | ? | nt | 1
CC(C)(C)n1ncc2c(=O)n(CC(=O)OCc3ccccc3)cnc21 | -19 | -28% | ? | 109% | ? | -5
CCOc1ccc(C(=O)NCC(=O)NC(C)c2ccc(-n3ccnc3)cc2)cc1OCC (centres undefined) | -6 | ? | 2% | ? | ? | -2
CC(C)Oc1ccc(S(=O)(=O)N2CCCCC2)cc1NC(=O)CN1C(=O)NC2(CCCC2)C1=O | nt | ? | -22%[46.1 µM] | 12µM* | 17% | nt
CCSc1oc(-c2ccco2)nc1S(=O)(=O)c1ccc(Br)cc1 | nt | nt | ? | nt | 7%[46.1 µM] | nt
O=C(O)/C=C/C(=O)Nc1ccc(-c2ccccc2)cc1 | 92* | -2% | nt | 6% | nt | 45*
Cc1cc(CCC(=O)O)c(C)cc1CCC(=O)O | 21 | ? | -2% | 5.9µM* | -2% | -3
Cc1nn(Cc2ccccc2Cl)c2sc(C(=O)Nc3ccccc3N3CCOCC3)cc12 | -20 | ? | 15% | ? | 5% | -5
COc1ccc(C(C)=O)cc1CN(C)C | 17 | 20% | 4% | 19% | 8% | -1
O=C(CCn1ccc2ccccc21)Nc1ccc(N2CCOCC2)cc1 | -13 | ? | -3% | 13µM* | 0% | 2
COc1ccc(C(=O)NC(=S)N2CCCc3ccccc32)cc1OC | 15 | ? | -3%[46.1 µM] | 9% | -14% | 21*
COc1ccc(C(=O)N/N=C(\C)c2ccccn2)cc1OC | 42* | 51% | 6.3µM* | ? | 5.6µM* | 22*
CC(C)N1CCc2c(sc(NC(=O)c3ccc4ccccc4c3)c2C(N)=O)C1 | -20 | 9.3µM* | nt | 10µM* | nt | 10
C#CCOc1ccc(C2C3=C(CC(C)(C)CC3=O)N(CC(=O)O)C3=C2C(=O)CC(C)(C)C3)cc1OC | 13 | ? | nt | -2% | nt | -1
O=C(NCC1CCCO1)c1cc2ccccc2nc1Cl (centres undefined) | 76* | 102% | nt | 94% | nt | 28*
CCc1ccc(NC(=O)[C@H](C)NC(=O)C2CCN(C(=O)[C@@H](NC(=O)OC(C)(C)C)C(C)C)CC2)cc1 | 53 | ? | 5% | ? | nt | 14*
O=C1NC(=O)C(=Cc2ccc(Sc3ccccc3)o2)C(=O)N1 | 34 | 32% | 2%[46.1 µM] | 16% | 10% | 20*
CCCC[C@]12Cc3cc(C#N)ccc3[C@H](O1)c1c(cc(C)n(-c3ccccc3)c1=O)O2 | nt | nt | -14%[14.2 µM] | nt | nt | nt
CCSc1ccccc1C(=O)Nc1cccnc1 | 13 | 15% | 2% | -5% | 0% | 15
CN1CCN(c2ccc3ccccc3n2)CC1 | nt | nt | -17% | nt | nt | nt
Cc1nn(Cc2ccccc2Cl)c2sc(C(=O)NCc3ccc4c(c3)OCO4)cc12 | -2 | 12µM* | -10% | nt | -16% | 15
N[C@H](CC(=O)O)C(=O)O | nt | ? | nt | 3% | nt | nt
Cc1c(C)n(CC(O)CN2CCOCC2)c2ccccc12 (centres undefined) | 4 | -3% | 7% | 2% | -18% | -3
SMILES | Shiga inhibitor | Pf growth 96h | Marburg entry inh | Pf growth 48h | LASV entry inh | Cycloheximide cs
CCOC(=O)[C@@H]1[C@H]2COc3ccc(Br)cc3[C@@H]2N2C(=O)N(c3ccc(C)cc3)C(=O)[C@]12C | -6 | 13µM* | nt | ? | nt | 1
O=C(COc1ccccc1Br)Nc1ccccc1C(F)(F)F | 61* | 86% | nt | 52% | nt | 23*
Cc1ccc(N(Cc2ccccc2F)S(C)(=O)=O)cc1C | -9 | ? | 9% | nt | -2% | -2
COc1ccc(NC2=NCC(C)S2)cc1 (centres undefined) | 18 | 45% | -23%[46.1 µM] | 21% | 4% | 17*
Cc1cccc(N(Cc2ccccc2F)S(C)(=O)=O)c1 | -11 | 9.3µM* | -1% | -18% | 6% | -3
CC(C)C1C(c2ccccc2)NC(c2ccccc2)CC1(O)c1ccc(F)cc1 (centres undefined) | 10 | ? | nt | 4.1µM* | nt | -2
O=C(NC(=S)Nc1ccccc1C(=O)O)c1cncc(Br)c1 | nt | 4% | 6% | 4% | 14% | 2
CCSc1nnc(NC(=O)c2cc3c(s2)CCCC3)s1 | 11 | nt | 24% | 27% | ? | 25
COc1ccc(NC(=O)NCCCN2CCc3ccccc3C2)cc1 | 10 | 19% | nt | 10% | nt | -2
COC(=O)c1cc(Cl)c(NC(=O)c2ccc(C(C)(C)C)cc2)cc1OC | 44* | 44% | ? | 14% | ? | 26*
Cc1nc(CC(=O)c2ccc(O)c(C)c2O)cs1 | 47* | -6% | 0% | 2% | nt | 9.7*
CCOC(=O)N1CCN(C(=O)CSc2nnc(-c3ccc(Cl)s3)o2)CC1 | -8 | -6% | 0% | 21% | nt | -4
C#CCOCCOCCOCCNc1nc(N2CCN(C(=O)Cn3cc(CCCN=C(N)N)nn3)CC2)nc(N2CCN(C(=O)[C@H]([C@@H](C)O)n3cc(CCCCN)nn3)CC2)n1 | nt | 10µM* | nt | 0% | nt | nt
Cc1ccc2cc(CN(CC3CCCO3)C(=O)Nc3ccccc3F)c3nnnn3c2c1 (centres undefined) | 84* | ? | -2%[46.1 µM] | 42% | 6% | 45*
CSc1ccccc1C(=O)Nc1ccc2c(c1)OCCO2 | 64 | ? | 13% | 37% | 8% | 23
Cc1cc(-c2nnc(-c3ccccc3)c(-c3ccccc3)n2)c(C)o1 | -9 | ? | ? | 13µM* | -3% | -4
O=C(NCc1ccco1)c1ccc(OCC2CCCO2)cc1 (centres undefined) | 23 | nt | 25% | 1% | 11% | 20*
Cc1nn(C)cc1CNC(=O)C1CCC(=O)N(CC2CCCCC2)C1 (centres undefined) | -25 | ? | 3% | 5% | -14% | -4
CCCCOc1ccc(C(=O)NN2C(=O)NC3(CCCCC3)C2=O)cc1OC | nt | 5% | 15% | ? | 5% | nt
CC(C)N1CCc2c(sc(NC(=O)Cc3ccccc3)c2C(N)=O)C1 | -4 | ? | nt | ? | nt | -4
